Only some compounds are listed: those with a hit (about 10% of all), similar ones and a draw of the others.
JMJD2A Tudor inh = blocks the human JMJD2A Tudor domain | O75164 | AlphaScreen JMJD2A-Tudor / H3K4me3 peptide binding | Potency, µM (highest dose often 114 µM), inactives show at the highest dose activity change, negative = inhibition, usual class: inhibitors | actives 4.4% (n = 390,000) | AID 504339; further: on the % scale 0 is the no-effect control and ±100 the full control effect; nearly all actives have a fitted effect of over 50% in size
BAZ2B block = inhibitors of human BAZ2B bromodomain; Potency, µM (series often up to 114 µM), without a hit: at the top dose activity change, negative = inhibition, actives largely listed as inhibitors; AlphaScreen BAZ2B-H3K14Ac peptide displacement; actives 4.4% (n = 360,000); further: on the % scale 0 is the no-effect control and ±100 the full control effect; nearly all actives have a fitted effect of over 60% in size
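Compounds, titrated to a top concentration of 110 uM, were incubated 30 min at room temperature with preformed BAZ2B/acetyl-K14 H3 peptide complex (50 nM each). Proximity signal was measured by AlphaScreen after 20 min with beads.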
HP1b binding inh = inhibitors of HP1-beta chromodomain binding to methylated histone tails; AlphaScreen HP1-beta / biotin-H3K9me3 peptide binding; actives 0.56% (n = 390,000); AID 540317; P83916; Potency, µM (top dose mostly 114 µM), inactives show top-dose activity change, negative = inhibition, actives largely listed as inhibitors; further: nearly all actives have a fitted effect of over 70% in size
Target sequence (P83916 whole entry, looked up): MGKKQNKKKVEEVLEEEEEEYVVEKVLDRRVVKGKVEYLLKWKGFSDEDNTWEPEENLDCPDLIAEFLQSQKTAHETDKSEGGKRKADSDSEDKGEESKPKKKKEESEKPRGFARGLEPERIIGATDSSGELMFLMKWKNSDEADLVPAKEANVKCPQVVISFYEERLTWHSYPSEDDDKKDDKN
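Compound inhibition of the preformed complex between 50 nM HP1-beta and 50 nM biotinylated H3K9me3 peptide was read by AlphaScreen. Buffer was PBS pH 7.4 with 0.01% Tween-20. Incubations ran 30 min at room temperature, with 10 ug/mL donor/acceptor beads.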
L3MBTL1 inh = inhibitors of human L3MBTL1; AlphaScreen L3MBTL1–H3K9me1 peptide binding; Q9Y468; AID 485360; actives 0.66% (n = 230,000); Potency, µM (highest dose often 57.1 µM), inactives show at the top dose activity, negative = inhibition, usual class: inhibitors; further: on the % scale 0 is the no-effect control and ±100 the full control effect; nearly all actives have a fitted effect of over 60% in size
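AlphaScreen proximity signal between nickel-chelate acceptor and streptavidin donor beads (final 10 ug/mL) reports binding of 50 nM L3MBTL1 to 75 nM biotin-H3 K9me1 peptide; complex incubated with compounds 30 min at room temperature; cefsulodin titration as control.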
GLS inhibitor = glutaminase GLS (human) inhibition. O94925. GLS enzymatic activity, qHTS titration. Potency, µM (titrated, usually from 45.5 µM), inactives show at the top dose activity change, negative = inhibition, hits mostly inhibitors. actives 0.21% (n = 410,000); further: on the % scale 0 is the no-effect control and ±100 the full control effect
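Glutamate formation by hKGA was monitored fluorometrically using coupled glutamate oxidase, HRP and Amplex Red. Substrate was added as 1 mM L-glutamine solution; incubation was 30 min at RT after an initial read.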
G9a inh = blocks human histone lysine methyltransferase G9a; Potency, µM (series often up to 102 µM), without a hit: top-dose activity, negative = inhibition, actives largely listed as inhibitors; G9a H3K9 monomethylation, AlphaScreen, 2 h; Q96KQ7; actives 8.8% (n = 350,000); further: on the % scale 0 is the no-effect control and ±100 the full control effect; nearly all actives have a fitted effect of over 75% in size
Target sequence (Q96KQ7 913-1193 limits assumed): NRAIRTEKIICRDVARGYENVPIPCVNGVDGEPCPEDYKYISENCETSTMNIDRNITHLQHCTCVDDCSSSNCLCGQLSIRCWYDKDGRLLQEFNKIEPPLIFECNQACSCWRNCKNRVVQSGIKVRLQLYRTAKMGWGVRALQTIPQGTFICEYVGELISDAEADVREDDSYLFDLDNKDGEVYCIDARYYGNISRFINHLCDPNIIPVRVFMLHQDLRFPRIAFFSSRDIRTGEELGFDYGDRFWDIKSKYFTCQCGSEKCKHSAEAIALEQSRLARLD
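Compounds were preincubated with 20 nM G9a for 15 min, after which biotinylated H3K9 peptide (500 nM) and SAM (20 uM) started a 2 h room-temperature reaction. Monomethylated product was quantified by antibody-based AlphaScreen chemiluminescence.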
Active calls of the source: *; u = inconclusive; x = no result shown; [ ] = remark or other dose. The call rests on the fitted dose curve; in most records, active means well fitted curve in the direction sought with a large enough effect; inconclusive means small, poorly fitted or top-dose-only effect, or another doubt; inactive means no such curve, though single readings can be large; an effect the other way counts as inactive or inconclusive. Potency means the concentration at half of the fitted maximal effect.

SMILES	JMJD2A Tudor inh	BAZ2B block	HP1b binding inh	L3MBTL1 inh	GLS inhibitor	G9a inh
CC1=NN(c2ccccc2)C(=O)C1c1ccccc1 (stereo not given)	-34%	-32%	-5%	-2%	20%	-13%[59 µM]
CC(NCC1(N2CCOCC2)CCCCC1)C(=O)N1CCc2ccccc21 (stereo not given)	2.8µM*	40µM*	u	x	10%	u
Cc1ccc(CNCc2cn[nH]c2-c2ccc(C)cc2)cc1	-17%	x	24%	x	x	x
COc1ccc(N2Cc3ccccc3C2=NC(=O)c2ccc(C)cc2)cc1OC	u	-38%	12%	-11%	-16%	45µM*
COc1ccc(C2CC(c3ccccc3)Oc3cc(C)cc(C)c32)cc1 (stereo not given)	21%	x	55%	x	x	x
Cn1ccnc1C(=O)c1cccc([N+](=O)[O-])c1	-1%	7%	37%	5%	0%	-6%
COc1cc2c(=O)c(S(=O)(=O)c3ccc(C)cc3)cn(Cc3cccc(C)c3)c2cc1OC	u	-21%	39%	x	1%	-5%[59 µM]
COCCOc1ccc(C(F)(F)F)cc1Nc1nc2ccccc2o1	28µM*	13%	30%	x	32%	u
O=S(=O)(c1ccc2c(c1)OCCO2)N1CCN(S(=O)(=O)c2cccs2)CC1	-14%	x	x	x	x	x
COc1ccc(-c2nc3ccccc3nc2-c2ccc(OC)cc2)cc1	100%	90%	194%	59%	-1%	379%
Cc1ccc(NC(=O)Cn2c(=O)n(CCC(C)C)c(=O)c3cccnc32)cc1C	-8%	0%	23%	x	-2%	-14%[59 µM]
CC1Cc2cc(/C(O)=C3/C(=O)C(=O)N(CCCn4ccnc4)C3c3ccncc3)ccc2O1 (stereo not given)	-23%	u	33%	6%	2%	x
C=CCn1c(SCc2nc3ccccc3c(=O)[nH]2)nc2ccccc2c1=O	-16%	4%	23%	x	8%	7.9µM*
CC(C)(C)c1cc(C(=O)N/N=C/c2ccc(-c3ccccc3[N+](=O)[O-])o2)n[nH]1	u	u	-23%	x	1%	40µM*
C/C(=C\C(=O)c1cccnc1)Nc1ccc(C(=O)O)cc1	u	u	15%	x	x	2.2µM*
CCS(=O)(=O)C1=NSC2=NC(=O)/C(=C\c3ccc(OC(=O)c4ccco4)cc3)C(=N)N21	-19%	u	8%	x	25%	45µM*
COc1cc(C2/C(=C(\O)c3ccc4c(c3)OCCO4)C(=O)C(=O)N2CCN2CCOCC2)cc(OC)c1OC (stereo not given)	u	-12%	12%	x	0%	x
O=C(/C=N/O)NCCCN1CCCCCC1	u	50µM*	17%	x	-26%	45µM*
O=C(Cn1ncc2c1-c1ccccc1OC2)N1CCN(c2ccccc2)CC1	-2%	-10%	19%	x	20%	5%[59 µM]
COc1cccc(C2C(C#N)=C(N)Oc3c2oc(CO)cc3=O)c1OC (stereo not given)	18µM*	-1%	-6%	11%	17%	u
COc1ccc2c(c1)[n+](=O)c(C(C)=O)c(C)n2[O-]	-17%[11.4 µM]	-7%	u	x	-10%	28µM*
COc1cccc(CNC(=O)COC(=O)c2ccc(S(C)(=O)=O)c([N+](=O)[O-])c2)c1	-4%	x	64%	x	x	x
O=C(O)CSc1ccccc1C(=O)O	-25%	-10%	10%	x	-1%	45µM*
Cc1nc(Nc2nc3ccccc3o2)nc2c1CCC2	10µM*	x	6%	0%	1%	u
Cc1ccc(NC(=O)c2cccc(C(F)(F)F)c2)cc1NC(=O)c1[nH]cnc1C(N)=O	u	56µM*	31%	-10%	3%	3%[0.501 µM]
COc1ccc(N2CCN(CCCNC(=O)C3CCCN(S(=O)(=O)c4c(C)n[nH]c4C)C3)CC2)cc1 (stereo not given)	-32%	-14%	-1%	x	30%	u
CCCc1cc(C(=O)NNC(=S)NCC2CCCO2)cs1 (stereo not given)	5%	7%	39%	-14%	u	5%[59 µM]
Cc1noc(/C=C/c2ccco2)c1S(=O)(=O)N1CCC(C(=O)Nc2ccc(F)cc2F)CC1	-13%	x	18%	x	-12%	-8%[59 µM]

High-throughput results from PubChem BioAssay.
